High-throughput results: PubChem BioAssay, Paczesny and Yang Labs, IUPUI and University of Michigan
Shown is part of a subset that was picked to be rich in hits.
ST2 IL33 inh: inhibitors of human ST2 (IL1RL1) binding to IL-33, primary screen, biochemical, AlphaLISA. AlphaLISA ST2-Fc/biotin-IL-33 interaction, 1 h. actives 2.3% (n = 78,000). inhibition, % for hits at 17 µM; in the data active = inhibition above about 30%
The depositor's hits bear a star.

Screening Cc1ccc(NC(=O)C(NS(=O)(=O)c2cccs2)C(C)C)c(Br)c1 (configuration not stated) returned ST2 IL33 inh inactive.
O=C(c1cc2ccccc2oc1=O)N1CCc2c([nH]c3ccccc23)C1c1ccccn1 (configuration not stated) was read as ST2 IL33 inh inactive.
For COc1ccc(-c2cc(C(=O)Nc3cc(Br)ccc3O)no2)cc1 the results were ST2 IL33 inh 35%*.
For CN1[C@H](C(=O)O)C[C@H](C(=O)NCCc2cnc[nH]2)[C@@H]1c1cccc(Cl)c1 the results were ST2 IL33 inh inactive.
For CCOC(=O)C1CCCN(C(=O)c2cn(C)c(=O)c3cc(OC)c(OC)cc23)C1 (configuration not stated) the results were ST2 IL33 inh 35%*.
For CN(CCn1cccn1)c1nc(-c2cccnc2)nc2c1cnn2C the results were ST2 IL33 inh inactive.
`O=C(CN1C(=O)C(=O)c2ccccc21)c1ccccc1` gave ST2 IL33 inh inactive.
For O=C1C=C(Nc2ccc(Cl)cc2)C(=O)N1c1ccccc1 the results were ST2 IL33 inh inactive.
For C=CCc1ccc(OCCOc2ccc(C=O)cc2OC)c(OC)c1 the results were ST2 IL33 inh inactive.
COC(=O)C1C(=O)C2=C(CC1C)NC(C)=C(C(=O)OC(C)C)C2c1ccc(C)s1 (configuration not stated) was read as ST2 IL33 inh inactive.
O=C(O)c1cc([N+](=O)[O-])c(C(=O)O)cc1Oc1ccc(Cl)cc1 was read as ST2 IL33 inh inactive.
For COc1cc(NS(=O)(=O)c2ccc(NC(=O)Cc3ccccc3)cc2)ncn1 the results were ST2 IL33 inh inactive.
O=c1oc(/C=C/c2cccs2)nc2sc3c(c12)CCCC3 was read as ST2 IL33 inh inactive.
`O=C(Cc1ccccc1)Nc1cccc(C(=O)O)c1` gave ST2 IL33 inh inactive.
CCC(C(=O)Nc1ccc(Nc2nc(C)cc(Nc3ccc(C)cc3)n2)cc1)c1ccccc1 (configuration not stated) was read as ST2 IL33 inh 36%*.
O=C(COc1ccccc1)N1CCN(c2ccc([N+](=O)[O-])c(NCCc3ccccc3)c2)CC1 was read as ST2 IL33 inh 33%*.
Screening O=C(Nc1ccccc1-c1ccccc1)c1ccc(Br)o1 returned ST2 IL33 inh inactive.
`O=C(Nc1cc(Cl)cc(Cl)c1)c1cnc2n(c1=O)CCS2` gave ST2 IL33 inh inactive.
Screening COCC(=O)Nc1cc(C(=O)N(C)Cc2cc3ccccc3s2)c2c(c1)nc(C1CCC1)n2C returned ST2 IL33 inh inactive.
Cc1cc(C)n(CC(O)Cn2c(C)c(C)c3ccccc32)n1 (configuration not stated) was read as ST2 IL33 inh inactive.
CCCCNC(=O)Cc1c(C(=O)O)[nH]c2ccccc12 was read as ST2 IL33 inh inactive.
Screening Cc1c(Cl)cccc1NC(=O)c1noc2c1CCC2 returned ST2 IL33 inh inactive.
`COc1ccccc1NC1=CC(=NS(=O)(=O)c2ccc(Cl)cc2)c2ccccc2C1=O` gave ST2 IL33 inh 95%*.
`COc1ccc(CCC(=O)N2CCCC(CNC(=O)c3ccc(F)cc3)C2)cc1` (configuration not stated) gave ST2 IL33 inh inactive.
Screening O=C1S/C(=C\c2ccc(Cl)cc2Cl)C(=O)N1CN1CCOCC1 returned ST2 IL33 inh inactive.
Screening COc1ccccc1CN1CCCN(C)CC1 returned ST2 IL33 inh inactive.
`CC(C)CCNC(=O)C1c2ccccc2C(=O)N2CCc3ccccc3C12` (configuration not stated) gave ST2 IL33 inh inactive.
For COc1ccc(N(CC(=O)Nc2ccc(F)cc2)S(C)(=O)=O)cc1Cl the results were ST2 IL33 inh inactive.
OCCCn1c(-c2ccccc2)csc1=Nc1ccccc1 was read as ST2 IL33 inh 61%*.
Screening COc1ccc(NC(=O)CC2CCCCC2)c([N+](=O)[O-])c1 returned ST2 IL33 inh 40%*.
Screening Cn1nc(C(F)(F)F)c(Cl)c1C(=O)N1CCCC1Cn1cccn1 (configuration not stated) returned ST2 IL33 inh inactive.
Screening CSc1nsc(SC)c1NC(=O)Nc1cccc([N+](=O)[O-])c1 returned ST2 IL33 inh inactive.
O=C(O)C1CC=CCC1C(=O)Nc1ccc2c(c1)OCO2 (configuration not stated) was read as ST2 IL33 inh inactive.
Screening COc1ccc(N2CCN(Cc3cccnc3)CC2)cc1 returned ST2 IL33 inh inactive.
Screening COC(=O)[C@H](Cc1ccc(OC)cc1)NC(=O)[C@H]1CN(C(=O)c2cccnc2)CCN1C(=O)c1cccs1 returned ST2 IL33 inh inactive.
Cc1nn(S(=O)(=O)c2ccc(Br)cc2)c(C)c1Sc1ccccc1 was read as ST2 IL33 inh inactive.
O=C(C1CCCC1)N1CC[C@H](c2nc3ccc(F)cc3[nH]2)C1 was read as ST2 IL33 inh inactive.
COc1cccc(-c2ccccc2NC(=O)C2CCN(Cc3ccc4nonc4c3)CC2)c1 was read as ST2 IL33 inh inactive.
